This note sets out measurements from PubChem BioAssay.

Where “and” joins values, the source holds several entries; their conditions need not be identical. Identical values can stand only once. Calls of active or inactive are those of the source. Unless noted, how the calls were made is not given here.

A short description of assay [1]: compounds altering circadian rhythm period length – cell-based, LOPAC library, luminescence reporter (AID 2774).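 Further: values are relative to mean of DMSO wells on each plate.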 Conditions: circadian reporter cells, at 7 µM, actives lie on both sides.
The test system of assay [2] is Hepatitis C virus NS3 helicase. Nature of the assay: blockers of NS3h binding to ssDNA – biochemical, fluorescence polarization, LOPAC1280 library, primary screen (AID 687035; in the data active means inhibition above about 37%). Conditions: Purified HCV NS3 helicase, Cy5-dT15 ssDNA binding fluorescence polarization; stronger effect = higher value; concentration not given here. For orientation: Polarisation of emitted light reports the rotation of a fluorescent probe.

Assay [3] can be described thus: compounds altering Cy5-DNA-NS3h complex signal – biochemical, LOPAC1280, artefact control for HCV NS3 helicase inhibitor project (AID 687037). Conditions: Cy5-DNA-NS3h complex fluorescence interference counterscreen. (Counterscreens check selectivity or assay interference.)
Assay [4] deals with Aerobactin synthetase IucA (Klebsiella pneumoniae). The assay can be described thus: inhibition of K. pneumoniae IucA enzyme – biochemical, Tocris library, absorbance (AID 1345561).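 Further: 100% = enzyme without compound and 0% = no enzyme.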 The following applies: purified IucA enzyme assay, absorbance (OD) read-out; stronger effect = lower value;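 tested at 8 µM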.
Assay [5] can be described thus: viability loss with induced miR-34 in A549 – imaging, A549 dox-inducible miR-34, nuclei and caspase counts, primary screen (AID 1347080;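 active means compounds whose cell count with miR-34 switched on is under 0.7 times the count with it off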). Conditions: A549 miR-34 inducible, Hoechst nuclei count, 48 h.
The nature of assay [6]: blockers of cellular phospholipid synthesis – cell-based, LOPAC library, screen 4, primary screen (AID 1347384). Conditions: animal cells, phospholipid biosynthesis inhibition screen; at 10 µM.
Assay [7] in a line: galactose survival enhancers in mitochondrial complex I cybrids – cell-based, galactose medium, ATP luminescence, primary screen (AID 1645843;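 active means z-score of at least 1.8 in each of two replicates, scored against plate mean and spread of sample wells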;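 further: positive z means more ATP and so rescue of galactose-driven cybrid death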). The following applies: complex I mutant cybrid cells, 72 h, stronger effect = higher value.
[8] abbreviates: stronger effect = lower value, cell number ratio, induced over uninduced.
Setting [9] is: measured here: relative caspase fold change +Dox/-Dox.
Setting [10] is: measured here: total cells with miR-34 induction, stronger effect = lower value.
[11] abbreviates: measured here: total cells without miR-34 induction.

In general, inhibition refers to the relative decrease from the control value, in per cent. By remaining activity is commonly meant the signal under treatment as a percentage of the control signal. Take `Cc1nc2c(OCc3ccccc3)cccn2c1CC#N`: the period change in assay [1] was -0.02 h (inactive). Also, the inhibition in assay [2] is 1% (inactive). In addition, the fluorescence ratio (interference) in assay [3] was 1 (inactive). For the same compound, the remaining activity in assay [4] was 113% (inactive). Further, the fold change is 1.04 (inactive) and 0.99 (inactive) in assay [5] (setting [8]); 1.18 and 1.15 in assay [5] (setting [9]). For the same compound, the cell count was 9420 and 8410 in assay [5] (setting [10]); 9080 and 8490 in assay [5] (setting [11]). Also, in assay [6], the call was inactive. In addition, the z-score in assay [7] is 1.07 (inactive) and 2.13 (inactive).

Consider `COc1ccc(NC(=O)c2ccc(-c3ccc(-c4noc(C)n4)cc3C)cc2)cc1N1CCN(C)CC1`, for which the period change in assay [1] was 0.065 h (inactive). Moreover, the inhibition in assay [2] was -3% (inactive). Further, in assay [3], the fluorescence ratio (interference) was 0.9 (inactive). The remaining activity in assay [4] is 119% (inactive). Further, the fold change in assay [5] (setting [8]) is 0.954 (inactive) and 1.08 (inactive); in assay [5] (setting [9]) it was 0.805 and 0.587. The cell count in assay [5] (setting [10]) was 510 and 1390; in assay [5] (setting [11]), 535 and 1290. Also, the result in assay [6] was inactive. Moreover, the z-score in assay [7] is -1.29 (inactive) and -0.715 (inactive).

On to `C[C@@H](CN1CCC(Cc2ccccc2)CC1)[C@@H](O)c1ccc(O)cc1`, for which the period change in assay [1] is 0.12 h (inactive). In addition, the inhibition in assay [2] was -3% (inactive). Also, the fluorescence ratio (interference) in assay [3] is 1 (inactive). In addition, the remaining activity in assay [4] was 113% (inactive). In addition, the fold change in assay [5] (setting [8]) is 0.971 (inactive) and 0.906 (inactive); in assay [5] (setting [9]), 0.907 and 0.699. The cell count in assay [5] (setting [10]) is 9590 and 8970; in assay [5] (setting [11]) it was 9880 and 9910. In addition, the call in assay [6] was inactive. The z-score in assay [7] was -1.21 (inactive) and -0.605 (inactive).

Turning to `CC(C)(C=O)Cc1cc(C(C)(C)C)c(O)c(C(C)(C)C)c1`, the period change in assay [1] is 0.05 h (inactive). The inhibition in assay [2] is 0% (inactive). In addition, the fluorescence ratio (interference) in assay [3] is 1 (inactive). Besides, the remaining activity in assay [4] is 125% (inactive). The fold change in assay [5] (setting [8]) is 1.05 (inactive) and 0.927 (inactive); in assay [5] (setting [9]), 1.79 and 0.718. Besides, the cell count was 9400 and 9850 in assay [5] (setting [10]); 8980 and 10600 in assay [5] (setting [11]). Besides, the outcome in assay [6] was inactive. The z-score in assay [7] was -1.33 (inactive) and -0.18 (inactive).

With `CCCCCCCC/C=C\CCCCCCCC(=O)NCCO`, the period change in assay [1] is 0.02 h (inactive). Also, in assay [2], the inhibition is -1% (inactive). The fluorescence ratio (interference) in assay [3] was 1 (inactive). Further, the remaining activity in assay [4] was 112% (inactive). Further, the fold change in assay [5] (setting [8]) was 1.03 (inactive) and 1.01 (inactive) and 0.976 (inactive); in assay [5] (setting [9]) it was 0.948 and 0.828 and 0.812. Moreover, the cell count was 10400 and 5960 and 9000 in assay [5] (setting [10]); 10100 and 5900 and 9210 in assay [5] (setting [11]). Further, in assay [6], the compound was classed as inactive. Also, the z-score in assay [7] was -1.28 (inactive) and -0.79 (inactive).

Regarding `N[C@@H](CS(=O)O)C(=O)O`, in assay [1], the period change was 0.04 h (inactive). Also, the inhibition in assay [2] is -5% (inactive). Besides, in assay [3], the fluorescence ratio (interference) is 0.9 (inactive). For the same compound, in assay [4], the remaining activity was 124% (inactive). Moreover, the fold change is 1.01 (inactive) and 0.998 (inactive) in assay [5] (setting [8]); 1.54 and 0.698 in assay [5] (setting [9]). Also, the cell count in assay [5] (setting [10]) is 10700 and 8340; in assay [5] (setting [11]), 10600 and 8360. The compound was called inactive in assay [6]. In assay [7], the z-score is 0.58 (inactive) and 0.25 (inactive).

For the compound `CCN(CC)CCOC(=O)c1cc(Cl)c(N)cc1OC`, the period change in assay [1] is -0.055 h (inactive). For the same compound, in assay [2], the inhibition is -6% (inactive). Besides, in assay [3], the fluorescence ratio (interference) is 1 (inactive). Besides, the remaining activity in assay [4] was 95% (inactive). In addition, the fold change in assay [5] (setting [8]) was 0.965 (inactive) and 0.955 (inactive); in assay [5] (setting [9]), 1.47 and 1.03. The cell count in assay [5] (setting [10]) is 10500 and 9010; in assay [5] (setting [11]) it was 10800 and 9430. For the same compound, in assay [6], the result was inactive. The z-score in assay [7] was 0.75 (inactive) and 0.1 (inactive).

Regarding `COC(=O)C1=C(C)NC(C)=C([N+](=O)[O-])C1c1ccccc1C(F)(F)F` (stereo not given), the period change in assay [1] was 0.05 h (inactive). The inhibition in assay [2] was -5% (inactive). In assay [3], the fluorescence ratio (interference) is 0.9 (inactive). In addition, in assay [4], the remaining activity is 124% (inactive). In addition, the fold change in assay [5] (setting [8]) was 1.01 (inactive) and 1 (inactive) and 0.845 (inactive); in assay [5] (setting [9]), 1.21 and 1.49 and 0.884. The cell count is 9160 and 5080 and 7400 in assay [5] (setting [10]); 9050 and 5080 and 8750 in assay [5] (setting [11]). Moreover, the call in assay [6] was inactive. Moreover, the z-score in assay [7] is -0.7 (inactive) and -0.625 (inactive).

With `NCC(O)(CS(=O)(=O)O)c1ccc(Cl)cc1` (stereo not given), the period change in assay [1] is 0.035 h (inactive). In addition, in assay [2], the inhibition is -2% (inactive). The fluorescence ratio (interference) in assay [3] was 1 (inactive). For the same compound, the remaining activity in assay [4] is 105% (inactive). In addition, the fold change in assay [5] (setting [8]) is 0.977 (inactive); in assay [5] (setting [9]), 2.17 and 0.803. Moreover, the cell count in assay [5] (setting [10]) is 9480 and 8580; in assay [5] (setting [11]), 9700 and 8780. Besides, the call in assay [6] was inactive. The z-score in assay [7] was 0.265 (inactive) and -0.115 (inactive).

As for `S=C(S)N1CCCC1`, the period change in assay [1] was 0.08 h (inactive). In addition, the inhibition in assay [2] is -2% (inactive). The fluorescence ratio (interference) in assay [3] is 1 (inactive). Further, the remaining activity in assay [4] was 87.7% (inactive). In addition, the fold change in assay [5] (setting [8]) is 0.892 (inactive) and 0.97 (inactive); in assay [5] (setting [9]), 1.02 and 0.891. Further, the cell count in assay [5] (setting [10]) was 6850 and 8740; in assay [5] (setting [11]), 7680 and 9010. The result in assay [6] was inactive. Also, in assay [7], the z-score is -1.38 (inactive) and -1.23 (inactive).

On to `NC(=O)CNCCC(c1ccccc1)c1ccccc1`, for which the period change in assay [1] was -0.275 h (inactive). Also, the inhibition in assay [2] was 0% (inactive). For the same compound, in assay [3], the fluorescence ratio (interference) is 1.1 (inactive). Further, the remaining activity in assay [4] was 72.6% (inactive). The fold change in assay [5] (setting [8]) was 0.993 (inactive) and 0.866 (inactive); in assay [5] (setting [9]), 1.46 and 1.33. For the same compound, the cell count in assay [5] (setting [10]) is 9880 and 8250; in assay [5] (setting [11]), 9950 and 9520. Moreover, the compound was classed as inactive in assay [6]. Further, in assay [7], the z-score was -0.185 (inactive) and 0.085 (inactive).

Regarding `COc1ccccc1N1CCN(CCCCN2C(=O)c3ccccc3C2=O)CC1`, the period change in assay [1] was 0.18 h (inactive). In assay [2], the inhibition is -3% (inactive). Besides, in assay [3], the fluorescence ratio (interference) is 1 (inactive). The remaining activity in assay [4] is 97.1% (inactive). Moreover, the fold change in assay [5] (setting [8]) is 1.11 (inactive) and 0.969 (inactive); in assay [5] (setting [9]), 1.56 and 0.971. For the same compound, the cell count in assay [5] (setting [10]) is 9310 and 9300; in assay [5] (setting [11]), 8410 and 9600. For the same compound, the outcome in assay [6] was inactive. Also, in assay [7], the z-score is -0.155 (inactive) and -0.92 (inactive).

Take `O=c1onc2cnc3ccccc3n12`: the period change in assay [1] is 0.13 h (inactive). The inhibition in assay [2] was 0% (inactive). Besides, the fluorescence ratio (interference) in assay [3] is 1 (inactive). Further, in assay [4], the remaining activity is 108% (inactive). Further, the fold change in assay [5] (setting [8]) was 1.09 (inactive) and 0.945 (inactive) and 0.946 (inactive); in assay [5] (setting [9]), 1.29 and 1.08 and 0.805. Also, the cell count in assay [5] (setting [10]) was 8010 and 5220 and 7630; in assay [5] (setting [11]), 7350 and 5530 and 8060. Moreover, in assay [6], the compound was called inactive. Further, in assay [7], the z-score is 0.125 (inactive) and 0.635 (inactive).

For `CC#CCOC(=O)c1c(C)nc2sc3c(c2c1N)CCC(O)C3` (stereo not given), the period change in assay [1] is -0.09 h (inactive). In addition, in assay [2], the inhibition was -3% (inactive). Moreover, in assay [3], the fluorescence ratio (interference) was 1 (inactive). Moreover, in assay [4], the remaining activity was 102% (inactive). Also, the fold change in assay [5] (setting [8]) is 0.861 (inactive) and 0.824 (inactive); in assay [5] (setting [9]) it was 0.901 and 1. Moreover, the cell count in assay [5] (setting [10]) is 7740 and 5720; in assay [5] (setting [11]) it was 8990 and 6940. Also, the call in assay [6] was inactive. The z-score in assay [7] was -1.22 (inactive) and -0.71 (inactive).
